Source: PubChem BioAssay (NCI)
About 79,000 compounds went through this panel and 15% of them were active in at least one assay; those are over-represented in the sample as a whole. Unmarked numbers belong to inactive results. Calls of active or inactive are those of the source. Cut-off read from the data, not from the text of the source: active = growth inhibition above about 70%; inactive = the rest.

Experiment: NCI Yeast Anticancer Drug Screen. Data for the rad14 strain (AID 159);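 note: 0% = growth of vehicle-treated control cultures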
Details: S. cerevisiae rad14 strain growth inhibition; at 33.0 µM; active compounds read high
In short: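 A mutant yeast strain defective in DNA damage repair is treated with compound; inhibition of its growth is scored against untreated, vehicle-exposed cultures.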

Compound | growth inhibition
CNC(=O)OCc1c(COC(=O)NC)c(-c2ccc(Cl)cc2)n2c1CCC2 | 2%
CC(=O)OC1CC2C(C)(C)C(=O)C=C[C@]2(C)C2CCC3(C)C(=CCC3[C@H](CO)C[C@H](O)C(=O)C(C)(C)O)[C@]12C (stereo partly specified) | -5%
CCCCCCOC(=O)NCCOC(=O)Nc1ccccc1 | 17%
C[C](C)(C)[Ge]([O][Ge]([c]1ccccc1)[c]1ccccc1)([O][Ge]([c]1ccccc1)[c]1ccccc1)[C](C)(C)C | 46%
CCc1c(Cl)c(C)cc(O)c1Cl | 4%
Cc1nc(Nc2ccccc2[N+](=O)[O-])sc1C(=O)CC(=O)C(=O)Nc1c(C(C)C)cccc1C(C)C | 0%
O=[N+]([O-])c1cccc2nc3ccccc3c(NCCCn3ccnc3[N+](=O)[O-])c12 | 97% (active)
CCCCCCC(O)CNCc1ccnc2ccc(OC)cc12 (stereo unspecified) | 33%
Cc1c2cccc(Sc3ccccc3)c2c2c3c(cccc13)[S+](c1ccccc1)C2 (stereo unspecified) | 96% (active)
C=C1CCC(O)C/C1=C/C=C1\CCCC2(C)C1CCC2C(C)CCCC(C)C (stereo unspecified) | -23%
NC1=NNC2(C(N)=N1)c1ccccc1-c1ccccc12 | 1%
COc1cc2cc3c4cc(OC)c(OC)cc4cc[n+]3c(C)c2cc1OC | -26%
COC(=O)NC1C(C)OC(OC2C/C=C(/C)C3C=CC4C(OC5CC(OC6CC(O)C(OC7CC(O)C(OC)C(C)O7)C(C)O6)C(O)C(C)O5)C(C)CC(C)C4C3(C)/C(O)=C3\C(=O)OC4(CC(C)C(CO)=CC4/C=C\2C)C3=O)CC1(C)[N+](=O)[O-] (stereo unspecified) | 16%
O=C1CSC(c2cccc(Cl)c2)N1c1ccc(-c2ccc(-n3c(-c4ccccc4)nc4ccccc4c3=O)cc2)cc1 (stereo unspecified) | 32%
CCOC(=O)C(C(=O)OCC)=P(c1ccccc1)(c1ccccc1)c1ccccc1 | 6%
COc1ccc(N=CN(C)C)c(C)c1 | 92% (active)
Cc1cc(S(=O)(=O)Nc2nnc3cnc4ccccc4n23)c(S)cc1Cl | 21%
O=C(Oc1ccc2c(c1)CN(Cc1ccccc1)CO2)c1ccccc1 | 40%
CN(C)[C@@H]1C(=O)C(C(N)=O)=C(O)[C@@]2(O)C(=O)C3=C(O)c4c(O)cccc4C[C@H]3C[C@@H]12 | 98% (active)
O=[N+]([O-])c1ccc2c(c1)/C(=N/N=C1c3ccccc3Cc3ccccc31)c1cc([N+](=O)[O-])cc([N+](=O)[O-])c1-2 | 99% (active)
Cc1nc2c(Br)cc(Br)cc2c(=O)n1-c1ccccc1NC1OCC(O)C(O)C1O (stereo unspecified) | 39%
Cc1cc(N(CCOS(C)(=O)=O)CCOS(C)(=O)=O)ccc1C=Nc1ccc(-c2nc(Cc3ccccc3)sc2C)cc1 | 96% (active)

Same assay, conditions: S. cerevisiae rad14 strain growth inhibition; at 100.0 µM; active compounds read high

Compound | growth inhibition
O=C1/C(=C/c2ccccc2)CCCC1CN1CCCCC1 (stereo unspecified) | 98% (active)
C#CCN(Cc1ccc2nc(N)[nH]c(=O)c2c1)c1ccc(C(=O)NC(CCC(=O)O)C(=O)O)cc1 (stereo unspecified) | 69%
CCOC1(c2cccc([N+](=O)[O-])c2)c2ccccc2Oc2ccccc21 | 10%
O=C(O)CNC(=S)Nc1ccccc1 | 91% (active)
N/C(=N/N=C/c1cc(Br)cc(Br)c1O)NO | 98% (active)
C[Si](C)(C)/C=C/CCNC(C#N)c1ccccc1 (stereo unspecified) | 94% (active)
CCCCCCCCCCCCCCCCOP(=O)(O)OCC(N)C(=O)O (stereo unspecified) | 97% (active)
CC1=C(C(=O)NCc2ccccc2)C(c2ccccc2)C(C(=O)NCc2ccccc2)=C(C)N1 | 92% (active)
O=[N+]([O-])c1cc(S(=O)(=O)Nc2ccccc2)ccc1Nc1ccccc1 | 77% (active)
COc1cc2ccnc(-c3c4ccccc4c(N)c4c(OC)c(OC)ccc34)c2cc1OC | 43%
CCOC(=O)C(Br)C(Br)c1ccccc1Cl (stereo unspecified) | 99% (active)
CCOC(=O)C1=C(C)NC(C)=C(C(=O)OCCNC(=O)c2ccc(N=[N+]=[N-])cc2)C1c1ccccc1C(F)(F)F (stereo unspecified) | 22%
Cc1cc(C)c(NC(=S)NC(=O)c2ccccc2)cc1C | -9%
CNCCCNc1c2ccccc2nc2cccc([N+](=O)[O-])c12 | 97% (active)
COc1c(O)c(C=O)c(Br)c(C=O)c1O | 83% (active)
Cc1c(C)c(C)c(CSC(=N)N)c(C)c1C | 98% (active)
O=C(CSC(=S)N1CCCCC1)Nc1nc2c(s1)CCCC2 | 73% (active)
CNC(=O)OCc1c(COC(=O)NC)c(-c2ccc(Cl)cc2)n2c1CCC2 | 98% (active)
CC(=O)OC1CC2C(C)(C)C(=O)C=C[C@]2(C)C2CCC3(C)C(=CCC3[C@H](CO)C[C@H](O)C(=O)C(C)(C)O)[C@]12C (stereo partly specified) | 77% (active)
CCCCCCOC(=O)NCCOC(=O)Nc1ccccc1 | 16%

Compound | growth inhibition
C[C](C)(C)[Ge]([O][Ge]([c]1ccccc1)[c]1ccccc1)([O][Ge]([c]1ccccc1)[c]1ccccc1)[C](C)(C)C | 57%
CCc1c(Cl)c(C)cc(O)c1Cl | 90% (active)
Cc1nc(Nc2ccccc2[N+](=O)[O-])sc1C(=O)CC(=O)C(=O)Nc1c(C(C)C)cccc1C(C)C | 3%
O=[N+]([O-])c1cccc2nc3ccccc3c(NCCCn3ccnc3[N+](=O)[O-])c12 | 98% (active)
CCCCCCC(O)CNCc1ccnc2ccc(OC)cc12 (stereo unspecified) | 49%
Cc1c2cccc(Sc3ccccc3)c2c2c3c(cccc13)[S+](c1ccccc1)C2 (stereo unspecified) | 90% (active)
C=C1CCC(O)C/C1=C/C=C1\CCCC2(C)C1CCC2C(C)CCCC(C)C (stereo unspecified) | 38%
NC1=NNC2(C(N)=N1)c1ccccc1-c1ccccc12 | 97% (active)
COc1cc2cc3c4cc(OC)c(OC)cc4cc[n+]3c(C)c2cc1OC | -27%
COC(=O)NC1C(C)OC(OC2C/C=C(/C)C3C=CC4C(OC5CC(OC6CC(O)C(OC7CC(O)C(OC)C(C)O7)C(C)O6)C(O)C(C)O5)C(C)CC(C)C4C3(C)/C(O)=C3\C(=O)OC4(CC(C)C(CO)=CC4/C=C\2C)C3=O)CC1(C)[N+](=O)[O-] (stereo unspecified) | 13%
O=C1CSC(c2cccc(Cl)c2)N1c1ccc(-c2ccc(-n3c(-c4ccccc4)nc4ccccc4c3=O)cc2)cc1 (stereo unspecified) | 47%
CCOC(=O)C(C(=O)OCC)=P(c1ccccc1)(c1ccccc1)c1ccccc1 | 93% (active)
COc1ccc(N=CN(C)C)c(C)c1 | 95% (active)
Cc1cc(S(=O)(=O)Nc2nnc3cnc4ccccc4n23)c(S)cc1Cl | 40%
O=C(Oc1ccc2c(c1)CN(Cc1ccccc1)CO2)c1ccccc1 | 87% (active)
CN(C)[C@@H]1C(=O)C(C(N)=O)=C(O)[C@@]2(O)C(=O)C3=C(O)c4c(O)cccc4C[C@H]3C[C@@H]12 | 99% (active)
O=[N+]([O-])c1ccc2c(c1)/C(=N/N=C1c3ccccc3Cc3ccccc31)c1cc([N+](=O)[O-])cc([N+](=O)[O-])c1-2 | 95% (active)
Cc1nc2c(Br)cc(Br)cc2c(=O)n1-c1ccccc1NC1OCC(O)C(O)C1O (stereo unspecified) | 94% (active)
Cc1cc(N(CCOS(C)(=O)=O)CCOS(C)(=O)=O)ccc1C=Nc1ccc(-c2nc(Cc3ccccc3)sc2C)cc1 | 96% (active)
